LAP4 TOR yeast: modulators of LAP4-GFP expression in yeast, primary screen, S. cerevisiae, multiplex flow cytometry, MLPCN library. 3 h; median GFP as percent of DMSO wells. GFP response vs DMSO, % at 10 µM. 0.34% of 320,000 active. AID 2023, 2009;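 active = GFP response vs DMSO above a set limit, about the screen mean plus 3 SD, cut at about 150% in these data; inconclusive = under 70 cell events counted for the yeast strain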
AGP1 TOR yeast: modulators of AGP1-GFP expression in yeast TOR pathway, primary screen, cell-based, multiplex flow cytometry, S. cerevisiae, MLPCN library | 3 h; GFP as percent of DMSO wells | GFP response vs DMSO, % at 10 µM | 0.02% of 320,000 active | AID 2066, 2009;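 active = GFP response relative to DMSO above a set limit, near screen average plus 3 SD, cut at about 150% in these data; inconclusive = fewer than 70 cells counted for the yeast strain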;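 note: median GFP channel fluorescence of the gated AGP1 strain per well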
RPL19A-GFP yeast: RPL19A-GFP expression modulators in yeast, primary screen, cell-based, S. cerevisiae, multiplex flow cytometry, MLPCN | S. cerevisiae RPL19A-GFP strain, 3 h; stronger effect = lower value | percent response vs DMSO, % at 10 µM | 0.3% of 330,000 active;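 active = percent response vs DMSO below 50%; inconclusive = fewer than 70 events counted for the yeast strain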;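 note: median channel GFP fluorescence of the barcoded RPL19A-GFP strain; ratio of sample median GFP to plate DMSO average so 100% = DMSO; lower means less RPL19A-GFP as with rapamycin TOR inhibition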
CIT2 TOR yeast: modulators of CIT2-GFP expression in yeast, primary screen, S. cerevisiae, GFP fusion, multiplex flow cytometry, MLPCN library; GFP response vs DMSO, % at 10 µM; S. cerevisiae CIT2-GFP strain, 3 h; 100 means same as DMSO wells; 0.065% of 320,000 active;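 active = GFP response relative to DMSO above a set limit, near the screen mean plus 3 SD, cut at about 150% in these data; inconclusive = Fewer than 70 cells measured for a yeast strain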;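 note: ratio of well median GFP fluorescence to mean of DMSO wells on the plate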
VLA-4 inh: inhibition in human VLA-4 binding assay, primary screen, VLA-4 allosteric modulator project, MLPCN library, flow cytometry, VLA-4 expressing cells | AID 2557, 2010 | Integrin alpha-4 (Homo sapiens), P13612 | 0.2% of 330,000 active | inhibition, % (about 7 µM as worked out from the volumes in the protocol) | ligand binding flow cytometry; in the data active = inhibition above about 50%
Target sequence (P13612 whole entry, looked up): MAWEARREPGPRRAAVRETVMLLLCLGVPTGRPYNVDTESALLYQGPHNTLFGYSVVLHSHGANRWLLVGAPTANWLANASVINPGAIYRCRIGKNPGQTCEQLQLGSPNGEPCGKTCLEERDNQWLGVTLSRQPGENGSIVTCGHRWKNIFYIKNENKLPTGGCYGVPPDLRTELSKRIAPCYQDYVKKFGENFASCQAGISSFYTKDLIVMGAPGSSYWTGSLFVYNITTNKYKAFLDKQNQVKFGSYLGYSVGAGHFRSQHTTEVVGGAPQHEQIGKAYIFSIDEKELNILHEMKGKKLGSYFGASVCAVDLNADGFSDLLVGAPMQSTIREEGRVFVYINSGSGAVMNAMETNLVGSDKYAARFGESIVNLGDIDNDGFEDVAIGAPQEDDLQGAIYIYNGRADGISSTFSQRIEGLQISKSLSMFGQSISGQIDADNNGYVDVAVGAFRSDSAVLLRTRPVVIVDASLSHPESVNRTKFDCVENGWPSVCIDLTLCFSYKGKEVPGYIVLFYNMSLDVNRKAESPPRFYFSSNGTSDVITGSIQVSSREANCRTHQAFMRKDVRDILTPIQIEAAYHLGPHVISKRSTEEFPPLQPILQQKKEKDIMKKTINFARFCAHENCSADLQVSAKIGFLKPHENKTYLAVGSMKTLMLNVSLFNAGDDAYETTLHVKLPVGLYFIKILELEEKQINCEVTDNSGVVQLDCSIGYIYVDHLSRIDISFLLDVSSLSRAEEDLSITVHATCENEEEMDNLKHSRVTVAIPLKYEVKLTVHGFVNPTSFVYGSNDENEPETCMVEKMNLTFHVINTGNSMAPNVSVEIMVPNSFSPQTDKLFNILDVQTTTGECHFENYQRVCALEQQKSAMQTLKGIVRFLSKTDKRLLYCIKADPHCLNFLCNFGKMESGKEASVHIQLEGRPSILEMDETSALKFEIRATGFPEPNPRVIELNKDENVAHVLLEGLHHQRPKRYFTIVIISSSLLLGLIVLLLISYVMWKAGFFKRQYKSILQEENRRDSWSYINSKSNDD
MEP2-GFP yeast: modulators of MEP2-GFP levels in yeast, primary screen, S. cerevisiae, multiplex flow cytometry, MLPCN library. S. cerevisiae MEP2-GFP strain, 3 h; 100% = DMSO control level. GFP response vs DMSO, % at 10 µM. 0.51% of 330,000 active. AID 2016, 2009;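 active = GFP response versus DMSO above a set limit, roughly screen mean plus 3 SD, cut at about 180% in these data; inconclusive = fewer than 70 cells counted for a yeast strain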;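 note: median GFP fluorescence of the barcode-gated MEP2-GFP cells per well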
An asterisk follows results filed as active; ? = inconclusive; . = not tested or not shown; [ ] = dose if it differs, or a comment. Sampled rows, rich in hits. Any-hit rate of the full collection: about 1.1%.

SMILES	LAP4 TOR yeast	AGP1 TOR yeast	RPL19A-GFP yeast	CIT2 TOR yeast	VLA-4 inh	MEP2-GFP yeast
CC1CC(=O)Nc2ccccc2N1S(=O)(=O)c1ccc(C(F)(F)F)cc1 (configuration not stated)	108.2	115.3	94.8	162.4*[may fluoresce green]	-15.4	110.7
O=C(NC(=S)Nc1cc(C(F)(F)F)ccc1Cl)c1ccccc1	91.5	95.2	98.4	96.4	1.2	100.2
O=C(CCC(F)(F)F)N1CCC(CO)(CCc2ccccc2)CC1	89.1	151.7*	102.3	98.8	0.2	102.6
CCC/C(O)=C1\C(=O)CC(C)(C)CC1=NCCO	102.4	95.0	93.2	103.9	13.2	97.3
CC(C)Cn1c(N)c(C(=O)CSc2ccccc2)c(=O)n(C)c1=O	96.1	94.5	97.2	94.8	2.5	97.1
CCn1c(O)c(/C=C2\C=Nc3ccccc32)sc1=Nc1ccc(C)cc1	97.2	97.1	94.5	98.7	4.3	94.7
O=C(NCCO)Nc1ccc2nc(-c3ccco3)c(-c3ccco3)nc2c1	?	?	13.4*[may fluoresce violet]	?	6.2	?
OC(CN1CCCCC1)Cn1c2ccccc2c2ccccc21 (configuration not stated)	101.9	103.7	105.8	96.5	14.0	97.3
O=C(COc1ccc(F)cc1)NNC(=O)c1cc2ccccc2oc1=O	97.0	108.5	105.2	106.0	-14.9	106.6
COc1cccc(/C=N/NC(=O)c2ccoc2C)c1	103.9	?	62.0	?	12.0	322.4*[may fluoresce violet]
CCN(CC)c1nc(C(F)(F)F)nc2c1nnn2Cc1ccccc1	98.2	103.8	105.4	101.7	-2.5	108.4
O=C(C1CCN(S(=O)(=O)c2ccccc2)CC1)N1CCN(c2ccccc2)CC1	77.6	100.8	108.0	117.7	5.3	93.5
N#Cc1c(-c2ccncc2)c2c([nH]c1=O)-c1ccccc1OC2	104.6	?	27.2*[may fluoresce violet]	?	3.6	224.4*[may fluoresce violet]
O=C(O)CCc1ccc(-c2ccc(Br)cc2)o1	152.6*	72.0	94.7	67.6	8.4	91.3
CS(=O)(=O)N1CCc2cc(C(=O)Nc3ccc(COCC(F)(F)F)cc3)ccc21	116.5	103.4	112.4	154.8*	7.8	159.3
FC(F)(F)c1cc(-c2cccs2)nc2cc(-c3cccs3)nn12	143.5	113.2	98.6	128.4	-78.7	178.9*
CCN(CC)C(=O)c1ccc(-c2cccs2)s1	183.9*	72.4	85.0	51.5	3.6	72.5
Cc1cccc(OCC(=O)NNC(=O)c2cc3ccccc3oc2=O)c1	93.6	26.6	60.4	?	-8.4	210.7*[may fluoresce violet]
O=C(CN1C(=O)CSc2ccc(S(=O)(=O)N3CCOCC3)cc21)NCCCN1CCOCC1	?	?	22.6*[may fluoresce violet]	?	-6.1	?
C[C@H](CCC(=O)NCC(=O)O)[C@H]1CC[C@H]2C3[C@H](O)C[C@@H]4C[C@H](O)CC[C@]4(C)[C@H]3C[C@H](O)[C@]12C (some centres not stated)	108.3	89.5	101.9	89.7	3.1	101.0
N/C(=N\OC(=O)c1cccc([N+](=O)[O-])c1)c1cccnc1	77.2	?	24.3*[may fluoresce violet]	?	17.5	214.8*[may fluoresce violet]
N#C/C(=C\c1c(N2CCCCCC2)nc2ccccn2c1=O)C(N)=O	94.5	100.1	101.9	108.9	7.4	103.7
O=C(CCNS(=O)(=O)c1ccc(Cl)cc1)NCc1cccnc1	117.8	?	29.1*[may fluoresce violet]	?	0.0	252.3*[may fluoresce violet]
COc1ccc(CCC(=O)N2CCCc3ccccc32)cc1	72.7	?	50.1	?	1.8	648.8*[may fluoresce violet]
Cn1cnnc1SCC(=O)Nc1nc(-c2ccc(F)cc2)cs1	199.4*	121.6	115.6	217.5*	3.1	253.9*
